Pf Dd2 inh: inhibitors of Plasmodium falciparum Dd2 growth. P. falciparum Dd2 growth, SYBR Green, 72 h. Potency, µM (highest dose often 28.9 µM), most hits filed as inhibitors. 120,000 tested, 4.3% active; active = well fitted inhibition curve with a large enough effect; note: nearly all actives have a fitted effect of over 65% in size
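Readout: SYBR Green fluorescence, 485 nm excitation, 535 nm emission, after ~16 h lysis at 37C. Before that, Dd2-infected red cells (2.5% hematocrit) grew 72 h with compound, 29 uM top final concentration.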
Of the large screens only hits and unclear results are named; the others gave an inactive call. The entries come from a sample that favours hits as a whole.

NC1CCC(NC(=O)C2CCCN(C3CCN(CCc4ccccc4)CC3)C2)CC1 (stereo unspecified)	none
Cc1ccccc1C(=O)Nc1ccnn1C1CCN(C(=O)CN)CC1	none
Cc1nc(-c2ccccc2)cc([C@H]2CN3CC[C@H]2C[C@@H]3CNC(=O)CCCC(=O)O)n1	none
O=C(CN1C(=O)CCSc2ccccc21)Nc1ccccc1F	none
COCCn1ncc(N2CCCC(CC(=O)Nc3ccc(C)cc3C)C2)cc1=O (stereo unspecified)	none
Cc1cc(C)n(-c2nnc(Nc3ccc(C)c(Cl)c3)c3ccccc23)n1	none
COCC1CN(C2CCC2)CC12CCN(C(=O)Cc1ccccc1OC)CC2 (stereo unspecified)	Pf Dd2 inh 13µM
CC1(C)[C@H]2CC[C@@H](CNC(=O)c3cc(F)ccc3Br)[C@@H]1C2	none
CC(C)NC(=O)c1nc(-c2cccc(C(F)(F)F)c2)c2cnccn12	Pf Dd2 inh 1.8µM
O=C(NCc1ccccc1)N1Cc2[nH]cnc2C[C@H]1c1nc(-c2ccc3c(c2)OCO3)no1	none
CCOc1ccc(Nc2c(S(=O)(=O)c3ccc(C)cc3)cnc3ccccc23)cc1	none
C#CC(C)(C)NS(=O)(=O)c1cc(-c2nnc(Nc3ccc(C)cc3)c3ccccc23)ccc1C	Pf Dd2 inh 5µM
COc1ccc(CNC(=O)c2cc3n(n2)CC(c2ccc4c(c2)OCO4)OC3)cc1OC (stereo unspecified)	none
CC(=O)N1CCOC[C@H](Oc2ccc(S(C)(=O)=O)cc2)C1	none
Cc1ccc(-c2ccc3nnc(CNC(=O)C4CC4)n3n2)cc1	none
CCOc1cc(=O)n2c(c1C(=O)NCc1ccccc1Cl)CCCC2	none
Cc1cc(CNC(=O)[C@@H]2CCC[C@@H](NC(=O)c3cccnc3)CN(C)C(=O)C2)no1	none
Cc1ccc(C(=O)N2CCC(C(NC(=O)C(C)C)C(=O)NCC(C)C)CC2)cc1 (stereo unspecified)	none
Cc1ccc2c(=O)c(C(=O)c3cccc(Cl)c3)cn(CC(=O)NCc3ccc(F)cc3)c2n1	none
CC(=O)N1CC2(Cc3ccccc31)CN([S+](=O)([O-])c1c(C)noc1C)C2	none
CCN1c2cc(C(=O)Nc3ccc(Cl)c(C)c3)ccc2C(=O)N2CCCCC21 (stereo unspecified)	none
O=C1COCC2(CN1Cc1cccc(OC(F)(F)F)c1)CN(c1ccccn1)C2	none
COc1ccc(S(=O)(=O)N2[C@@H]3CC[C@H]2CC(NC(=O)c2ccncc2)C3)cc1OC (stereo partly specified)	none
CC(C)NC(=O)N(C1CC1)C1CCOC2(CCN(C(=O)NC3CCCCC3)CC2)C1 (stereo unspecified)	none
COc1ccccc1CCN1CCCC(CN(C)C(=O)Cn2cccnc2=O)C1 (stereo unspecified)	none
O=c1cc(N2CCOCC2)oc2c(N3CCOCC3)nccc12	none
COc1nccc(N2CCC(CC(=O)N(C)CCCc3c(C)nn(C)c3C)CC2)n1	none
COCCN1CCC2(CCC1=O)CCN(C(=O)CCn1nc(C)cc1C)CC2	none
O=C(NC1CCN(c2nnc3ccccn23)CC1)c1ccc(Cl)s1	none
CN(c1ncnc2c1c(-c1ccccc1)cn2-c1ccc(F)cc1)C1CCCCC1	none
COc1ccc(NC2CCCN(C(=O)c3ccc(S(N)(=O)=O)cc3)C2)cc1 (stereo unspecified)	none
CCOc1ccccc1NC(=O)Cn1c(N2CCOCC2)nc(C)cc1=O	none
CC1(O)CCCN(c2ccc(-c3nc(CCCc4ccccc4)no3)cn2)C1 (stereo unspecified)	none
CCC(CC)c1cc([C@H]2CN3CC[C@H]2C[C@@H]3CNS(=O)(=O)c2cccs2)nc(-c2ccncc2)n1	Pf Dd2 inh 1.1µM
Cc1nc(-c2ccccc2Br)cc([C@H]2CN3CC[C@H]2C[C@@H]3CNC(=O)c2ccc(C(C)(C)C)cc2)n1	Pf Dd2 inh 3.2µM
COc1ccccc1CCN1CCC(CN(C)C(=O)CCc2ccccc2Cl)CC1	Pf Dd2 inh 8.9µM
O=C(NCc1ccc(F)cc1)c1nc(-c2ccc(Cl)cc2)c2ccccn12	Pf Dd2 inh 10µM
CC(C)(C)OC(=O)N1CCC(c2c(C(=O)NCc3ccco3)cnn2-c2ccccc2)CC1	Pf Dd2 inh 10µM
CCOC(=O)c1ccc(NC(=O)N2Cc3[nH]cnc3C[C@H]2c2nc(-c3cccc([N+](=O)[O-])c3)no2)cc1	none
O=C1CO[C@H]2CCN(Cc3ccccc3)CC[C@@H]2N1CCc1cccnc1	none
O=C(N[C@H]1CCN2C(=O)c3cc(-c4ccsc4)ccc3NC(=O)[C@H]12)c1cnccn1	none
COc1ccc(CN[C@@H]2C=C[C@@H](c3c(C)nn(-c4ccccc4)c3C)C2)cc1	Pf Dd2 inh 6.3µM
CCOc1ccc(-c2nc(C3CC(=O)N(c4ccc(F)c(Cl)c4)C3)no2)cc1 (stereo unspecified)	none
O=C(Nc1cccc(F)c1)C1CCN(S(=O)(=O)c2ccc3[nH]c4c(c3c2)CCCCC4)CC1	Pf Dd2 inh 11µM
CC(C)CCN1CC2(CCN(C(=O)CCC3NC(=O)NC3=O)CC2)OC1=O (stereo unspecified)	none
COc1ccc(C(=O)N[C@@H]2C=C(C(=O)NCCC(N)=O)C[C@@H](O)[C@@H]2O)cc1	none
Cc1cccc(C)c1-n1ncc(C(=O)NCCN2CCN(C)CC2)c1C1CCN(C(=O)OC(C)(C)C)CC1	none
CN(CCC(O)c1ccccc1)c1nccc(-c2cccnc2)n1 (stereo unspecified)	Pf Dd2 inh 10µM
COCC1CN(C2CCC2)CC12CCN(C(=O)C(C)C)CC2 (stereo unspecified)	none
O=C(c1nc(-c2ccc(Cl)cc2)c2ccccn12)N1CCCC1	Pf Dd2 inh 11µM
CC1(C)[C@H]2CC[C@@H](CNC(=O)c3cccc(Br)c3)[C@@H]1C2	Pf Dd2 inh 11µM
COC[C@@H]1CN(C(=O)c2cc3ccc(OC)cc3[nH]2)C[C@H]1C(N)=O	none
CC(C)N1C(=O)C2(CCCC2)C1C(=O)N1CCCC1 (stereo unspecified)	none
CN(C(=O)Cc1c[nH]c2ccccc12)C1CCc2nn(CC3CC3)c(=O)n2CC1 (stereo unspecified)	none
CCOCC(=O)N1CCC(N2CC(OCC3CC3)C23CCCCC3)CC1 (stereo unspecified)	Pf Dd2 inh 5µM
O=C(NCc1ccc(F)cc1)c1nc(-c2ccc(Cl)cc2Cl)c2ccccn12	none
Cc1csc(NC(=O)c2nc3c(o2)CCN(Cc2c(C)noc2C)CC3)n1	none
CNC(=O)c1noc(CN2CCN(C)C3(CCNC(=O)CC3)C2)n1 (stereo unspecified)	none
CC(C)n1cc(CN2CCC(Oc3ccc(C(=O)NC4CCCC4)cc3Cl)CC2)cn1	none
COc1cc(Cl)ccc1-c1nc(C2CC(=O)N(C3CCCCC3)C2)no1 (stereo unspecified)	none
CCCNC1(Cc2cc(C(=O)N3CCCCC3)on2)COC1	none
COC[C@@H]1CN(C(=O)c2ccc(OC)c(F)c2)C[C@H]1C(N)=O	none
O=C(O)CCc1cc2n(n1)CCN(C(=O)c1ccccc1-n1cccc1)C2	none
O=C(c1cccnc1)N1CCC(c2nnc3n2C(C(=O)N2CCCC2)CC3)CC1 (stereo unspecified)	none
COc1ccc(OCc2nc(C)c(CCO)c(=O)n2CC(=O)Nc2ccccc2Cl)cc1	none
COc1ccc(Cl)cc1C(=O)N1CCC(Oc2ccc3c(cnn3CCC(=O)O)c2)CC1	none
CN(C)CC1(O)CCCN(Cc2ccc(-c3ccc(Cl)cc3)o2)C1 (stereo unspecified)	none
Cc1nn(-c2ccccc2)c(Oc2ccccc2F)c1CCC(=O)NCC(C)C	none

Source: PubChem (National Center for Advancing Translational Sciences (NCATS))
